According to ChEMBL document CHEMBL4513216, “Probing the Open Global Health Chemical Diversity Library for Multistage-Active Starting Points for Next-Generation Antimalarials” (ACS Infect Dis, 2020):
In all, about 68,000 compounds went through this assay and about 2,700 (4%) showed an effect of 50% or more. This excerpt belongs to a sample that is enriched for strong results.

Tested on: Plasmodium berghei
Assay: Screen against P. berghei liver stage (PbLuc), transformed with Luciferase, at 2uM
Assay type: functional, HepG2
Settings: tested at 2 uM

First: COc1ccccc1CC(=O)NC(C)c1nc2cccnc2n1C(C)C (configuration not stated)
Second: COc1cccc(CC(=O)NC(C)c2nc3cccnc3n2C(C)C)c1 (configuration not stated)
The INHIBITION of the first is lower: 24.44% for the first, 74.83% for the second.

Compared with `COc1ccc(CC(=O)NC(C)c2nc3cccnc3n2C(C)C)cc1` (configuration not stated), `Cc1cncc(Oc2ccc(CN)cc2)n1` is higher in INHIBITION: -39.63% for the first, 32.31% for the second.

Compared with `COC(=O)C(CNC(=O)Nc1nncs1)Cc1cccc(C)c1` (configuration not stated), `Cc1cc(C)c(CNC(=O)NCc2ccncc2)c(=O)[nH]1` is higher in INHIBITION: 12.17% for the first, 26.76% for the second.

First: CCn1ccnc1CN1CCCN(C(=O)c2cc(C)nn2CC)CC1
Second: Cc1cc(C(=O)N2CCN(c3ccncc3Cl)CC2)n(C)n1
The INHIBITION of the first is lower: 11.09% for the first, 64.35% for the second.

Compared with `CC(C)C(=O)N(C)Cc1nc(N2CCCC2)ncc1-c1ccncc1`, `CN1CCC(n2nc(Cc3cccs3)nc2-c2ccncc2)CC1` is higher in INHIBITION: -6.41% for the first, 21.97% for the second.

Going from `Nc1nnc(CCNc2ncnc3c2CCN(C(=O)C2CC2)C3)s1` to `Nc1nc(CCNc2ncnc3c2CCN(C(=O)C2CC2)C3)cs1`, the INHIBITION falls from 11.9% to -26.81%.

First: CCc1ccc(CCNc2ncnc3c2CCN(C(=O)C2CC2)C3)cc1
Second: CCc1ccc(CC)c(NCc2cnc(N3CCOCC3)nc2)c1
The INHIBITION of the first is higher: 55.66% for the first, -64.63% for the second.

Compared with `Cc1cc(C)c(Cn2cncn2)cc1CN1CC[C@H](CO)[C@@H](O)C1`, `CC(C)Cc1nc(CN2CCOC(Cn3cncn3)C2)no1` (configuration not stated) is higher in INHIBITION: -64.63% for the first, 40.17% for the second.

Going from `COC1CCN(S(=O)(=O)N2CCCC(c3cccc(C(=O)O)c3)C2)CC1` (configuration not stated) to `CC1CCN(S(=O)(=O)N2CCCC(c3cccc(C(=O)O)c3)C2)CC1` (configuration not stated), the INHIBITION falls from 57.59% to -18.41%.

Going from `CC1(C)CCN(S(=O)(=O)N2CCCC(c3cccc(C(=O)O)c3)C2)CC1` (configuration not stated) to `Cn1ccc2c(C(=O)N3CCN(C(=O)C4CCCC4)CC3)cccc21`, the INHIBITION falls from 19.04% to 16.64%.

First: O=C1OC2(CCN(C3CCCOC3)CC2)CN1CCc1ccccc1 (configuration not stated)
Second: CC(C)CCN1CC2(CCN(C3CCCOC3)CC2)OC1=O (configuration not stated)
The INHIBITION of the first is lower: -1.27% for the first, 57.47% for the second.

Going from `CN(C)CCCN1CC2(CCN(C3CCCOC3)CC2)OC1=O` (configuration not stated) to `Cc1cc(C(=O)N2CCN(C(=O)CCC3CCCCC3)CC2)n(C)n1`, the INHIBITION rises from 24.81% to 74.44%.

Compared with `COCCNC(=O)N1CC(Cc2ccccc2F)C1`, `Cc1cnc(N2CCOC(C(=O)NCc3ccccc3)C2)s1` (configuration not stated) is higher in INHIBITION: -41.64% for the first, 10.03% for the second.

Compared with `CCCc1cnc(C)nc1N1CCC(Cn2cc(CO)nn2)CC1`, `Cc1cc(C)n2ncc(CN3CCC(Cn4cc(CO)nn4)CC3)c2n1` is higher in INHIBITION: 9.69% for the first, 64.9% for the second.

Compared with `Cc1cc(C)n2ncc(CN3CCC(n4cc(CCO)nn4)CC3)c2n1`, `Cc1ncsc1-c1nc(Cc2cccs2)nn1C1CCN(C)CC1` is higher in INHIBITION: 31.51% for the first, 43.44% for the second.

Compared with `CCC(C(=O)NCc1csc(N2CCOCC2)n1)n1cccn1` (configuration not stated), `Clc1cnc(NCc2ccccc2N2CCOCC2)nc1` is lower in INHIBITION: 17.78% for the first, -2.35% for the second.

Going from `CCCc1nc(CN2CCOC(Cn3cncn3)C2)no1` (configuration not stated) to `CCc1nc(CN2CCOC(Cn3cncn3)C2)no1` (configuration not stated), the INHIBITION rises from 37.52% to 55.7%.

First: c1cnn(CC2CN(Cc3nc(C4CC4)no3)CCO2)c1 (configuration not stated)
Second: c1ncn(CC2CN(Cc3nc(C4CC4)no3)CCO2)n1 (configuration not stated)
The INHIBITION of the first is lower: 9.41% for the first, 60.64% for the second.

Going from `c1ncn(CC2CCCN(Cc3nc(C4CC4)no3)C2)n1` (configuration not stated) to `CS(=O)(=O)CCNC1CCCN(Cc2noc(C3CC3)n2)C1` (configuration not stated), the INHIBITION rises from -8.84% to 33.52%.

First: COCC(=O)N1C[C@@H]2CCCO[C@@H]2[C@H](N(C)Cc2ccco2)C1
Second: COCCNC(=O)[C@@]12CCO[C@@H]1CCN(Cc1cc(C)on1)C2
The INHIBITION of the first is lower: -17.76% for the first, 10.43% for the second.

Compared with `Cc1ccc(CN2CCOC3(CCCN(c4cccc(F)c4)C3)C2)o1` (configuration not stated), `O=C(c1cc(F)ccc1O)N1CCN(C(=O)C2CCC2)CC1` is lower in INHIBITION: 22.15% for the first, -10% for the second.

First: Cc1noc(C)c1CN1CCN(C(C)c2nc(C3CC3)no2)CC1 (configuration not stated)
Second: CCc1noc(C)c1-c1nc(Cc2cccs2)nn1C1CCN(C)CC1
The INHIBITION of the first is lower: 33.22% for the first, 64.9% for the second.

Compared with `CCc1sc(C(=O)Nc2cnn(CC(N)=O)c2)cc1C`, `CN(CC(N)=O)C(=O)CCCn1ccc2cc(Cl)ccc21` is higher in INHIBITION: 2.51% for the first, 28.42% for the second.

Compared with `CN(C)S(=O)(=O)N1CC[C@]2(O)CCN(c3ncccn3)C[C@@H]2C1`, `CN(C)S(=O)(=O)N1CC[C@]2(O)CCN(c3cc(C#N)ccn3)C[C@@H]2C1` is higher in INHIBITION: 13.51% for the first, 57.68% for the second.

First: CS(=O)(=O)N1CC[C@]2(O)CCN(c3cc(C#N)ccn3)C[C@@H]2C1
Second: O=C(NCc1ccccc1)C1CN(c2ccccn2)CCO1 (configuration not stated)
The INHIBITION of the first is lower: 19.44% for the first, 82.2% for the second.

Going from `O=C(c1ccccc1O)N1CCN(C(=O)C2CCC2)CC1` to `Cc1nn(C)c(C)c1C(=O)N1CCN(C(=O)CC2CCCCC2)CC1`, the INHIBITION falls from 51.31% to 43.44%.

Going from `Cc1ccc(S(=O)(=O)Nc2ccc(-n3nnn(C)c3=O)cc2)cc1` to `CN(Cc1ncnn1C)C(=O)CCn1ccc2ccccc21`, the INHIBITION rises from -2.66% to -2.19%.

Going from `CN(Cc1ncnn1C)C(=O)CCCn1ccc2cc(Cl)ccc21` to `Cc1nn(C)c(C)c1C(=O)N1CCN(c2ccncc2Cl)CC1`, the INHIBITION falls from 57.23% to 4%.

Compared with `Cc1cnc(N2C[C@H]3CN(Cc4csc(C)n4)C(=O)[C@H]3C2)nc1`, `CNc1cccc(C2CCCN(C(=O)c3cnccn3)C2)n1` (configuration not stated) is higher in INHIBITION: 22.18% for the first, 36.98% for the second.

Going from `CNc1cccc(C2CCCN(C(=O)c3cccnc3)C2)n1` (configuration not stated) to `CNc1cccc(C2CCCN(C(=O)c3ccncc3)C2)n1` (configuration not stated), the INHIBITION rises from -23.48% to 52.89%.

First: O=C(NCc1cccnc1)[C@H]1C[C@@H]2CCN(c3ccncn3)C[C@H]2O1
Second: O=C(c1ccon1)N1CCN(c2ccncc2Cl)CC1
The INHIBITION of the first is lower: 23.53% for the first, 39.5% for the second.

Compared with `O=C(Nc1ccc(-c2ccccc2)cc1)N1C[C@@H]2CNC[C@]2(C(=O)O)C1`, `O=C(Nc1ccccc1-c1ccccc1)N1C[C@@H]2CNC[C@]2(C(=O)O)C1` is lower in INHIBITION: 51.42% for the first, 14.54% for the second.

Going from `O=C(c1ccccc1-c1ccccc1)N1C[C@@H]2CNC[C@]2(C(=O)O)C1` to `Cc1nn(C)c(C)c1C(=O)N1CCN(C(=O)CCC2CCCCC2)CC1`, the INHIBITION rises from 19.13% to 21.97%.

`CC(C)c1cc(C(=O)NCC2CCCN(C(C)C)C2)n(C)n1` (configuration not stated) showed an INHIBITION of 48.04%.
